From PubChem BioAssay
Calls of active or inactive are those of the source.

Tests used:
Albumin (Bos taurus) = Albumin (Bos taurus) (UniProt P02769); test: bovine serum albumin binders on microarray, profiling panel, artefact control for SMM control protein annotation, biochemical, small-molecule microarray, Alexa647 label, 635/667 nm fluorescence (AID 1118); settings: BSA-A647 binding, fluorescence 635 nm, higher = more signal;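 further: score merges 667 nm emission intensity and signal-to-noise per printed compound spot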
Sequence of Albumin (Bos taurus) (P02769 whole entry, looked up): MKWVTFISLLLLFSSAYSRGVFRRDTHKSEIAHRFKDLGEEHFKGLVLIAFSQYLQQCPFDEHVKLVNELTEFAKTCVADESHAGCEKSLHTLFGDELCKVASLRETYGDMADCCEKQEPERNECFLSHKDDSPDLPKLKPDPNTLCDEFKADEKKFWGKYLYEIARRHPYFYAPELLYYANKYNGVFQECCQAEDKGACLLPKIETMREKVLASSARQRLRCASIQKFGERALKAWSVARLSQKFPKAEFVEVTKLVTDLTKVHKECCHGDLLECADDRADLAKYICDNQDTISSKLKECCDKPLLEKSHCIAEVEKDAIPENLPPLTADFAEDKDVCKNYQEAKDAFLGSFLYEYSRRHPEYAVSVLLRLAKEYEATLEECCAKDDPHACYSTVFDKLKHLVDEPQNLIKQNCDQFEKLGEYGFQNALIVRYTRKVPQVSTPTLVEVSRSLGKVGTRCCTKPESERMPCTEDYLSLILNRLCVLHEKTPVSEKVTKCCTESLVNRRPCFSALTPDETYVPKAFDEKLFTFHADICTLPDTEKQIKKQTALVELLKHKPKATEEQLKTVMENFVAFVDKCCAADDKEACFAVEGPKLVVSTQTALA

[1] = small-molecule microarray binders of probe aXIP, primary screen, biochemical, NeuroSMM set, 635/667 nm fluorescence (AID 1119); settings: higher = more signal, called active from +8 up or from −8 down;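 further: probe is the protein aXip251-270 applied at 1 µg/mL to compound-printed slides; binding of probe to printed compounds measured as 667 nm fluorescence plus signal to noise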
[2] = small-molecule binders of probe aNOTCH3, primary screen, biochemical, small-molecule microarray, 635/667 nm fluorescence (AID 1120); settings: higher = more signal;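 further: probe is a biotin-tagged antibody raised against NOTCH3 rather than NOTCH3 protein; score merges spot fluorescence near 667 nm with spot signal to noise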
[3] = small-molecule binders of probe aNOTCH2, primary screen, biochemical, small-molecule microarray, 635/667 nm fluorescence (AID 1121); settings: higher = more signal;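 further: score merges feature fluorescence read at 667 nm with its signal to noise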
[4] = target: Carbonic anhydrase 2 (Homo sapiens) (UniProt P00918); test: CAII small-molecule binders, profiling panel, biochemical, small-molecule microarray, Alexa647-labelled CAII (AID 1122); settings: CAII-A647 binding fluorescence, higher = more signal
[5] = COS7 lysate on small-molecule microarray, probe aHis, 635 nm (AID 1123); settings: COS7 cell lysate, fluorescence, higher = more signal;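 further: z-score combines 667nm fluorescence intensity with signal-to-noise per printed compound spot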
[6] = compound binding in COS7 lysate, probe aLAP1, primary screen, cell lysate, small-molecule microarray (AID 1124); settings: probe aLAP1, fluorescence, higher = more signal;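 further: lysate comes from COS7 cells expressing LAP1 and is applied at 0.3 µg/mL; score merges spot fluorescence near 667 nm with signal-to-noise over triplicate slides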
Sam68 (KHDRBS1) = test: Sam68 small-molecule binders, primary screen, biochemical, small-molecule microarray, 635 nm fluorescence (AID 1125); settings: small-molecule microarray binding, higher = more signal;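 further: score merges 667 nm channel intensity with signal to noise over triplicate slides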
[7] = test system: Chordin-like protein 2 (CHRDL2); test: CHRDL2 small-molecule binders, primary screen, biochemical, small-molecule microarray, 635 nm fluorescence (AID 1126); settings: small-molecule microarray binding, fluorescence 635 nm; higher = more signal;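 further: printed compound slides probed with Chrdl2 protein at 4 µg/mL for 1 h at 4 C; score merges 667 nm emission intensity with signal to noise over three replicate slides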
[8] = target: Concanavalin-A (Canavalia ensiformis) (UniProt P02866); test: ConA small-molecule binders, primary screen, artefact control for SMM control protein annotation, biochemical, small-molecule microarray, Alexa647 label, 635 nm (AID 1127); settings: ConA-A647 binding fluorescence, higher = more signal;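 further: z combines 667 nm emission intensity with signal-to-noise across three replicate slides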
Sequence of Concanavalin-A (Canavalia ensiformis) (P02866 whole entry, looked up): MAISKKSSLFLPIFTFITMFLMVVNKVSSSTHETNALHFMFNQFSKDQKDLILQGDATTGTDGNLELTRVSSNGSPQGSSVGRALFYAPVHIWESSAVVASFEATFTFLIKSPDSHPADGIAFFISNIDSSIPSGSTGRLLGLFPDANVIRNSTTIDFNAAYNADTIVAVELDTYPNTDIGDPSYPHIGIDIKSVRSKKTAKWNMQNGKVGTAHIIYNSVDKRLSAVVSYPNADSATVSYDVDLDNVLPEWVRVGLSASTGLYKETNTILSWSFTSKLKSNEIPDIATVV

[9] = anti-His antibody binders, primary screen, artefact control for SMM control protein annotation, biochemical, small-molecule microarray, 635 nm fluorescence (AID 1128); settings: anti-His Alexa647 antibody binding, higher = more signal;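 further: score merges feature fluorescence with signal-to-noise for each printed compound spot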
[10] = test system: Human papillomavirus type 1a E7 protein (residues 1-88); test: HPV1a E7 small-molecule binders, primary screen, biochemical, small-molecule microarray, residues 1-88, 635 nm (AID 1129); settings: small-molecule microarray binding, fluorescence 635 nm; higher = more signal
[11] = target: Focal adhesion kinase 1 (Homo sapiens) (UniProt Q05397); test: small-molecule microarray binders of FAK, primary screen, biochemical, 635/667 nm fluorescence, BSA, DTT (AID 1130); settings: PTK2 binding, 635 nm fluorescence, higher = more signal;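 further: composite of spot emission at 667 nm and signal to noise over triplicate slides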
Sequence of Focal adhesion kinase 1 (Homo sapiens) (Q05397 whole entry, looked up): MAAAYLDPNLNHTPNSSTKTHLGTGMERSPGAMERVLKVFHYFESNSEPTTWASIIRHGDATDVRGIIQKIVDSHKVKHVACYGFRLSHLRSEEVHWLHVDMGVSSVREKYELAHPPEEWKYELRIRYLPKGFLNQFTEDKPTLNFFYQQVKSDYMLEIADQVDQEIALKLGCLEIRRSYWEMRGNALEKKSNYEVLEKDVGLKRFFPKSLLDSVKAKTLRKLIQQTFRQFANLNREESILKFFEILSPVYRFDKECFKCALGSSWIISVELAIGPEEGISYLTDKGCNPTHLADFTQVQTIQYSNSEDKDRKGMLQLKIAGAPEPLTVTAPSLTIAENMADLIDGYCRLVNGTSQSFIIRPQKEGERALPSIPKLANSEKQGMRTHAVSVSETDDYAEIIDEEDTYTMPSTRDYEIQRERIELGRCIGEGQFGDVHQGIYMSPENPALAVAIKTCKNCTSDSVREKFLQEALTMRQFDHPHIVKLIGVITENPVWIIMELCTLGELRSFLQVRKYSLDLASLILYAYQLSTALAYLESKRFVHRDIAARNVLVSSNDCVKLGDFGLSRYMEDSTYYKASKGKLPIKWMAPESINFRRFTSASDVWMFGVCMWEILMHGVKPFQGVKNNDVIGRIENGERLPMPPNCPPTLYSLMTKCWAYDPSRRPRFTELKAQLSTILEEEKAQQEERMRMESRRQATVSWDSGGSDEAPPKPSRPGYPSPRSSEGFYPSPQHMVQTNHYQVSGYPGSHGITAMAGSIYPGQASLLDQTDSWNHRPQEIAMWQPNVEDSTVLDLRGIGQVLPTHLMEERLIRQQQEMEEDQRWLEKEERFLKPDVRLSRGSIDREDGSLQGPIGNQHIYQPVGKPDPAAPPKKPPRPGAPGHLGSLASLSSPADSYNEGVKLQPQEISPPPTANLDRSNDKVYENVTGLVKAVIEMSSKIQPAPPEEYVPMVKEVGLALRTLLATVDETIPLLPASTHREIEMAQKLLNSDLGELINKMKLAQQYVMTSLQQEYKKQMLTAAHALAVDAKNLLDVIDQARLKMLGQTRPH

[12] = test system: Fibrinogen (Alexa647-labelled); test: fibrinogen binders on compound microarrays, profiling panel, artefact control for SMM control-protein annotation, biochemical, small-molecule microarray, 635/667 nm fluorescence (AID 1131); settings: fibrinogen-A647 binding fluorescence, higher = more signal;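 further: z-score merges 667 nm fluorescence with per-spot signal-to-noise over triplicate slides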
[13] = target: Follistatin (Homo sapiens) (UniProt P19883); test: follistatin binders on small-molecule microarrays, primary screen, biochemical, small-molecule microarray, 635/667 nm fluorescence (AID 1132); settings: FST binding, 635 nm fluorescence, higher = more signal
Sequence of Follistatin (Homo sapiens) (P19883 whole entry, looked up): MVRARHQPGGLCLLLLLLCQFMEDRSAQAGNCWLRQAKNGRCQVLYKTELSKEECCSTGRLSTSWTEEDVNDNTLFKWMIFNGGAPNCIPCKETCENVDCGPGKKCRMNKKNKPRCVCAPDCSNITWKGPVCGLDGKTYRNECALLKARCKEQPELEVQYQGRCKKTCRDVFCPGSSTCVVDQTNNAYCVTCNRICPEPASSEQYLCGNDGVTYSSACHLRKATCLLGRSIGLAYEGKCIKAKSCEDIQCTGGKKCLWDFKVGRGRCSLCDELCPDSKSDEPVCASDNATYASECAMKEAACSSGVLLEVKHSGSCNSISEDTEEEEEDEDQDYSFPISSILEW

[14] = target: Fibroblast growth factor 2 (Homo sapiens) (UniProt P09038); test: FGF2 binders on small-molecule microarrays, primary screen, biochemical, small-molecule microarray, 635/667 nm fluorescence (AID 1133); settings: small-molecule microarray binding, FGF2, fluorescence 635/667; higher = more signal
Sequence of Fibroblast growth factor 2 (Homo sapiens) (P09038 whole entry, looked up): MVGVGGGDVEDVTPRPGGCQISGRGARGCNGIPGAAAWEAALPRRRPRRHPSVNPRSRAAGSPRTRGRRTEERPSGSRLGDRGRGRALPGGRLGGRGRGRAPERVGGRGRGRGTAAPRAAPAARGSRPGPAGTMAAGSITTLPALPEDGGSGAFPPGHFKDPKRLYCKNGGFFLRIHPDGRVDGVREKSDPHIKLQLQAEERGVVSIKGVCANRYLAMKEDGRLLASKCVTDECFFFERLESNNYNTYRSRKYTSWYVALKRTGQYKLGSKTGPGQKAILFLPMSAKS

[15] = mitochondrial membrane potential change in A549 cells, profiling panel, cell-based, JC-1 fluorescence, basal, 24 h, 100 nL (AID 1138); settings: higher = more signal;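 further: A549 lung adenocarcinoma cells under basal conditions with no added stimulus; test concentration not given here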
Lefty1 = Lefty1 binders on small-molecule microarrays, primary screen, biochemical, small-molecule microarray, 635/667 nm fluorescence (AID 1139); settings: small-molecule microarray binding, fluorescence 635/667; higher = more signal
[16] = test system: wheat germ agglutinin (Triticum aestivum), Alexa647-labelled; test: wheat germ agglutinin binders on compound microarrays, profiling panel, artefact control for SMM control-protein annotation, biochemical, small-molecule microarray, 635/667 nm fluorescence (AID 1140); settings: WGA-A647 binding, 635 nm fluorescence, higher = more signal;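 further: score merges 667 nm feature emission with signal to noise over triplicate slides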
[17] = target: Luciferin 4-monooxygenase (Photinus pyralis) (UniProt P08659); test: firefly luciferase enzyme inhibitors, primary screen, biochemical, luminescence, purified enzyme, 2006 set (AID 1141); settings: SteadyGlo luminescence, 30 min, higher = more signal, called active from +8 up or from −8 down;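 further: cell-free assay with purified firefly luciferase at 100 ng per well in PBS; test concentration not given here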
Sequence of Luciferin 4-monooxygenase (Photinus pyralis) (P08659 whole entry, looked up): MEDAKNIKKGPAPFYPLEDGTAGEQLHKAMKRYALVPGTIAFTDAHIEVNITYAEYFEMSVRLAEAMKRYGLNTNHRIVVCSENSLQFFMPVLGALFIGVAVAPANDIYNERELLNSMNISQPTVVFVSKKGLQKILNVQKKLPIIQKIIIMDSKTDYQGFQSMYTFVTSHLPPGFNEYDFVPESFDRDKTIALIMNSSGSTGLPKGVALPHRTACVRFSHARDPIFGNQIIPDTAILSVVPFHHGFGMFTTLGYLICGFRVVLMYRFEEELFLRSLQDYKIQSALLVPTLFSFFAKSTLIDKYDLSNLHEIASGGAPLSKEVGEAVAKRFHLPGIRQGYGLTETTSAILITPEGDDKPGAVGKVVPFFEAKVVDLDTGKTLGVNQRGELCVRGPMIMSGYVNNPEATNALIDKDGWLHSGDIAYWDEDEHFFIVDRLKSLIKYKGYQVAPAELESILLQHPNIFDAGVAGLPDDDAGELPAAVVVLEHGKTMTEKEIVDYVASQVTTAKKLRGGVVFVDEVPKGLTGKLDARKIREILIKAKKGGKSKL

Row | SMILES | composite z-score (Albumin (Bos taurus)) | composite Z-score [1] | composite z-score [2] | composite z-score [3] | composite z-score [4] | composite z-score [5] | composite z-score [6] | composite z-score (Sam68 (KHDRBS1)) | composite z-score [7] | composite z-score [8] | composite z-score [9] | composite z-score [10] | composite z-score [11] | composite z-score [12] | composite z-score [13] | composite z-score [14] | z-score [15] | composite z-score (Lefty1) | composite z-score [16] | z-score [17]
1 | C=CCN1C(=O)[C@@]2(O[C@@H](CCn3cc([C@H](O)c4ccccc4)nn3)[C@H]([Si](C)(C)c3ccc(OC)cc3)[C@H]2C)c2ccccc21 | 0.205 | 0.363 (inactive) | 0.221 | -0.151 | 0.499 | 0.422 | 0.572 | 1.08 | 0.333 | 1.01 | 0.351 | 1.14 | 0.287 | 0.371 | 1.18 | 0.761 | 0.493 | 1.2 | 0.875 | 0.586 (inactive)
2 | C=C[C@@H](C)[C@H](OC(=O)Nc1ccc(SC)cc1)c1ccc(OCCO)cc1 | -0.145 | -0.109 (inactive) | 0.132 | -0.259 | 0.449 | 0.476 | -0.0181 | -0.867 | -0.61 | -0.345 | -0.0489 | -0.784 | 0.31 | -1.64 | 0.229 | -0.549 | -0.497 | 0.0878 | 0.782 | -4.77 (inactive)
3 | COCCOC(=O)N1C(=O)[C@@]2(c3cc(C#Cc4ccc(OC)cc4)ccc31)[C@H](C(=O)N1CCN(c3ncccn3)CC1)[C@H]1C(=O)O[C@H](c3ccccc3)[C@H](c3ccccc3)N1[C@@H]2c1ccccc1OCCO | -0.108 | 0.131 (inactive) | -0.122 | -0.114 | 0.331 | 1.3 | 0.107 | 0.717 | -0.0849 | 0.819 | 2.03 | 1.14 | 0.364 | -0.118 | 0.579 | 0.238 | -0.94 | 0.305 | 0.701 | 0.223 (inactive)
4 | O=C1OCC=C[C@H]2OC34C=CCN(Cn5nnc6ccccc65)C(=O)[C@H]3N(CCCCCCO)C(=O)[C@@H]4[C@@H]12 (stereo not given in full) | -1.02 | 0.648 (inactive) | -0.165 | -0.126 | 0.904 | 0.718 | 0.79 | 0.0126 | -0.743 | -1.01 | 1.42 | -0.238 | 0.058 | -1.49 | -0.982 | -0.525 | 0.421 | -0.835 | -0.544 | -0.283 (inactive)
5 | CC(C)(C)OC(=O)CC[C@]1(C(=O)N2CCOCC2)N=C(c2ccc(OCCCO)cc2)O[C@H]1c1ccccc1 | 0.969 | -0.131 (inactive) | 0.116 | -0.17 | 0.834 | 2.75 | 0.135 | 1.02 | -0.267 | 0.838 | 1.9 | 0.645 | 0.407 | 0.886 | 0.825 | 0.858 | 2.23 | 0.398 | 0.298 | -1.99 (inactive)
6 | CN(C)CCCCNC(=O)[C@H]1C[C@H]2C(=O)N3CCC[C@H]3C(=O)N2[C@H]1c1ccc(O)cc1 | -0.813 | 0.11 (inactive) | -0.738 | -0.5 | 0.666 | 1.44 | -0.642 | -1.11 | 0.0994 | -0.397 | -0.268 | -1.6 | -0.401 | -1.05 | 0.443 | -1.01 | -0.983 | -0.428 | -0.534 | 0.501 (inactive)
7 | C=CC[C@@H](OC(=O)Nc1ccc(OC)cc1)c1ccc(OCCO)cc1 | 0.384 | 0.166 (inactive) | -0.46 | -0.0911 | 0.709 | 0.31 | -0.347 | -0.661 | -2 | -1.54 | -0.662 | -0.646 | -0.676 | -3 | -0.787 | -1.6 | -0.371 | -0.999 | -0.262 | -5.18 (inactive)
8 | O=C(NC1CC1)[C@@H]1c2ccccc2C(=O)N(Cc2ccccc2)[C@H]1c1ccc(CO)cc1 | 0.0082 | 0.081 (inactive) | -0.272 | -0.127 | 0.698 | 2.72 | 1.36 | 0.372 | -0.346 | 0.38 | 0.522 | 0.802 | -0.747 | 0.497 | 0.665 | 0.483 | 2.09 | 0.626 | 0.905 | 0.017 (inactive)
9 | Cc1ccc(S[C@]2(C(=O)O)CC(=O)N(Cc3ccccc3Cl)[C@@H]2c2ccc(CO)cc2)cc1 | 0.489 | -0.173 (inactive) | -0.159 | -0.0519 | 0.75 | 1.72 | 0.591 | -0.503 | -0.828 | -0.503 | -0.24 | -0.558 | -0.299 | -0.271 | -0.83 | -0.26 | -0.939 | -1.26 | 0.478 | -0.999 (inactive)
10 | O=C1O[C@@H](c2ccccc2)[C@@H](c2ccccc2)N2[C@@H](c3ccc(O)cc3)[C@]3(C(=O)Nc4ccccc43)[C@@H](C(=O)Nc3nc4ccccc4s3)[C@H]12 | 0.625 | -0.8 (inactive) | 0.0695 | -0.144 | 0.613 | 1.39 | 0.399 | 1.31 | 0.0129 | 1.17 | 1.07 | 1.18 | 0.708 | 0.975 | 1.2 | 0.398 | -2.38 | 0.745 | 0.634 | -1.1 (inactive)
11 | O=C(O)[C@]1(Cc2ccccc2)N=C(c2ccc(OCCCO)cc2)O[C@@H]1c1ccccc1 | 0.424 | -0.191 (inactive) | -0.122 | -0.14 | 0.837 | 0.689 | -0.278 | -1.24 | -1.65 | 0.0277 | 1.03 | -0.0591 | 0.136 | -0.0288 | -0.431 | -0.846 | -0.069 | -0.296 | -0.218 | 0.779 (inactive)
